# Compounds with a hit are over-represented: about 12% of the library has one in this group of screens.
# L3MBTL1 block = blocks human L3MBTL1; Potency, µM (highest dose often 57.1 µM), without a hit: at the top dose activity, negative = inhibition, actives largely listed as inhibitors; Q9Y468; AlphaScreen L3MBTL1–H3K9me1 peptide binding; AID 485360; 230,000 tested, 0.66% active; note: % is set by controls: 0 for no effect and ±100 for the full control effect; nearly all actives have a fitted effect of over 60% in size
#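 First, the protein-peptide complex forms for 30 min at room temperature (L3MBTL1 50 nM, biotinylated H3K9me1 peptide 75 nM). Next, compounds are pin-transferred and incubated 30 min. Finally, AlphaScreen beads are added and read after 30 min.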
# JMJD2A Tudor inh = JMJD2A Tudor domain (human) inhibition. O75164. AlphaScreen JMJD2A-Tudor / H3K4me3 peptide binding. Potency, µM (series often up to 114 µM), without a hit: at the top dose activity change, negative = inhibition, actives largely listed as inhibitors. 390,000 tested, 4.4% active. AID 504339; note: % is set by controls: 0 for no effect and ±100 for the full control effect; nearly all actives have a fitted effect of over 50% in size
# Target sequence (O75164 whole entry, looked up, the tested form may be a part): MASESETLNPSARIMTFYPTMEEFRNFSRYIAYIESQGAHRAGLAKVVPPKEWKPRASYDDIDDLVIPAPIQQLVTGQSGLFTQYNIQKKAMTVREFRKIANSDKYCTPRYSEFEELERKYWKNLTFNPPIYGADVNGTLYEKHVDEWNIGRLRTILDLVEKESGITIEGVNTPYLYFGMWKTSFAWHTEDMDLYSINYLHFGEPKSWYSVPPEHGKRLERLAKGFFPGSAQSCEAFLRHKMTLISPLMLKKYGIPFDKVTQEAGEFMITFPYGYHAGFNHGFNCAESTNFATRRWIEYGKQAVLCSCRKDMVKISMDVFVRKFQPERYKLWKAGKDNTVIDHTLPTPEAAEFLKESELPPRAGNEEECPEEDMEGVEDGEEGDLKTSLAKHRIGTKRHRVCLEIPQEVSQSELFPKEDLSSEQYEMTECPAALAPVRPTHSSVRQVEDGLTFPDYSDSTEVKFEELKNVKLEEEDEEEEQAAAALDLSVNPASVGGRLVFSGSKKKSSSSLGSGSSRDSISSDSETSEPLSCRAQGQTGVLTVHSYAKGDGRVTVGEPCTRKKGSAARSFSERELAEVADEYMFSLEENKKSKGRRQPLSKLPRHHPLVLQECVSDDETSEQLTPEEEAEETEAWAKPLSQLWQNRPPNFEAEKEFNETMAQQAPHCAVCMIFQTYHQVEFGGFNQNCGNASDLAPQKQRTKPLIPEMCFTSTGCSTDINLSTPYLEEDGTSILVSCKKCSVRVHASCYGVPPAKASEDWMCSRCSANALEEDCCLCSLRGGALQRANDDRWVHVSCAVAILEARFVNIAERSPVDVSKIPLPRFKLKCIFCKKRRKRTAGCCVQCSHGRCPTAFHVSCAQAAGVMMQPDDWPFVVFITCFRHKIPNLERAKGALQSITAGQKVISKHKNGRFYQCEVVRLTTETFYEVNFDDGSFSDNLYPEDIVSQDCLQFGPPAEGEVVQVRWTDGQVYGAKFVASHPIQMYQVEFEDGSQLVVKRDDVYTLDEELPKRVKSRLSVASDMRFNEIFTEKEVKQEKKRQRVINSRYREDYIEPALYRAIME
# Sfp inh = Sfp phosphopantetheinyl transferase inhibition | Biochemical Sfp PPTase activity, qHTS | Potency, µM, for the others: largest response in the series, negative = inhibition, usual class: inhibitors | Q9F4F7 | 310,000 tested, 3.5% active;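 note: the enzyme is Sfp with the accession as filed and its product quenches rhodamine fluorescence; 0% = enzyme reaction without inhibitor and -100% = no enzyme wells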
#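 Compounds were incubated with enzyme (final 15 nM) for 15 min at room temperature before substrate addition started the reaction. Fluorescence at 525 nm excitation, 598 nm emission was recorded immediately and after 30 minutes.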
# BAZ2B inh = BAZ2B (human) inhibition | Q9UIF8 | AlphaScreen BAZ2B-H3K14Ac peptide displacement | Potency, µM (titrated, usually from 114 µM), inactives show top-dose activity change, negative = inhibition, most hits filed as inhibitors | 360,000 tested, 4.4% active | AID 504333; note: % is set by controls: 0 for no effect and ±100 for the full control effect; nearly all actives have a fitted effect of over 60% in size
#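 BAZ2B (50 nM) with biotin-H3(5-23)K14Ac peptide (50 nM) in PBS pH 7.4, 0.01% Tween-20, preformed 30 min, then compound 30 min at room temperature; top concentration 110uM. AlphaScreen streptavidin donor/nickel chelate acceptor beads (10 ug/mL final), 20 min dark, signal read.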
# G9a block = G9a (human) methyltransferase inhibition; 350,000 tested, 8.8% active; Q96KQ7; G9a H3K9 monomethylation, AlphaScreen, 2 h; Potency, µM (highest dose often 102 µM), for the others: top-dose activity, negative = inhibition, usual class: inhibitors; note: % is set by controls: 0 for no effect and ±100 for the full control effect; nearly all actives have a fitted effect of over 75% in size
#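 Signal arises when biotinylated H3K9 peptide, once monomethylated, bridges streptavidin donor and antibody-captured acceptor beads. Enzyme at 20 nM was preincubated 15 min with test compounds; peptide 500 nM and SAM 20 uM then reacted for 2 h.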
# HP1b binding inh = inhibitors of HP1-beta chromodomain binding to methylated histone tails | P83916 | AlphaScreen HP1-beta / biotin-H3K9me3 peptide binding | AID 540317 | 390,000 tested, 0.56% active | Potency, µM (highest dose often 114 µM), inactives show top-dose activity change, negative = inhibition, usual class: inhibitors; note: nearly all actives have a fitted effect of over 70% in size
#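 AlphaScreen: HP1-beta (50 nM) preformed 30 min with biotin-H3(1-18)K9me3 peptide (50 nM) in PBS pH 7.4, 0.01% Tween-20. Compound added for 30 min at RT, then streptavidin donor/nickel chelate acceptor beads (10 ug/mL) for 30 min.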
# * marks the source's active call; other numbers are inactive results; ? = inconclusive; . = no result shown; [ ] = dose if it differs, or a comment. Calls come from the whole dose curve; as a rule, active = well fitted curve in the direction sought with a large enough effect; inconclusive = small, poorly fitted or top-dose-only effect, or another doubt; inactive = no such curve, though single readings can be large; an effect the other way counts as inactive or inconclusive. Potency is the fitted concentration of half-maximal effect.
SMILES,L3MBTL1 block,JMJD2A Tudor inh,Sfp inh,BAZ2B inh,G9a block,HP1b binding inh
CN1c2ccccc2C(=O)NC1c1ccc(Cl)cc1 (stereo unspecified),5.2%,-5.7%,11.5%,-5.6%,44.7µM*,23.5%
CCOc1ccc(OCCn2ccnc2)cc1,0.5%,5.01µM*,?,50.1µM*,10µM*,?
COc1ccc(Nc2cc(C(=O)NCCCN3CCOCC3)c3ccccc3n2)cc1OC,.,?,6.3%,-37.2%,-12.0%[59 µM],9.4%
O=C(CN1CCCCCCC1)N/N=C/c1ccc(F)cc1F,5.2%,?,-2.1%,-6.3%,22.4µM*,?
CCC1CCc2sc(C(=O)N(C)CC(=O)Nc3ccc(OC)cc3)cc2C1 (stereo unspecified),1.7%,-17.1%,.,2.4%,-8.5%,31.5%
FC(F)(F)c1ccccc1Nc1nccs1,-0.8%,50.1µM*,-13.2%,-2.2%,?,57.5%
C#CCCCCCCCCCCCC(=O)CC(O)COC(C)=O (stereo unspecified),.,.,31.8%,.,.,.
COCCCNc1nc(N)c([N+](=O)[O-])c(Nc2cc(OC)ccc2OC)n1,-2.9%,-1.8%,10.0%,-1.9%,-6.1%,10.0%
COc1cc(SC)ccc1C(=O)N1CCC(Cc2ccccc2)CC1,.,.,-12.2%,.,10µM*,.
Cc1ccc(NC(=O)CN2CCc3ccccc3C2)cc1S(=O)(=O)N(C)C,-22.3%,3.16µM*,-33.2%,50.1µM*,10µM*,?
Cc1ccc(C)c(-n2c(SCC(N)=O)nnc2-c2ccccn2)c1,?,79.4µM*,5.9%,17.8µM*,?,24.5%
CCc1ccc(NC(=O)N(CCCN2CCOCC2)Cc2cccs2)cc1,.,-25.5%,11.7%,11.0%,7.7%,39.9%
CCc1cccc(NC(=O)CC2Oc3ccc(C)cc3NC2=O)c1 (stereo unspecified),.,1.5%,.,-26.1%,-11.3%[59 µM],7.3%
O=C(Nc1cccc(C(F)(F)F)c1)c1cccnn1,.,0.0%,6.4%,7.1%,18.9%,26.8%
CCOc1cc(CNc2ccc(O)cc2)cc(Br)c1OCc1ccccc1,.,39.8µM*,.,?,?,?
CCN(CC)CCCCCOc1ccccc1OC,-6.2%,-14.1%,10.1%,-10.5%,-35.4%,11.7%
CCCCNc1nc(C)nc2c1nc(-c1ccccc1)n2C(C)CCCN(CC)CC (stereo unspecified),.,.,-3.5%,.,.,.
CCN(CC)CCCC(C)Nc1c2ccc(Cl)cc2nc2ccc(OC)cc12 (stereo unspecified),.,.,?,-34.1%,8.44µM*,.
CCc1ccccc1NC(=O)CN1C(=O)C2CCCN2c2ccc(S(=O)(=O)N(CC)CC)cc21 (stereo unspecified),.,-2.9%,.,-3.3%,?,10.1%
Cc1ccc(S(=O)(=O)N/N=C\c2cc([N+](=O)[O-])ccc2Cl)cc1,-2.8%,-24.6%,25.1%,-35.8%,2.82µM*,4.6%
CC[N+](C)(C)CC/C=C1/c2ccccc2Sc2ccc(Cl)cc21,9.0%,-2.5%,-15.0%,2.4%,?,23.6%
O=c1c(=O)n(-c2cccc(Cl)c2)ccn1Cc1cccc(F)c1,.,-1.0%,.,1.2%,?,43.1%
CC1CN(C(=O)Nc2ccc(C(=O)NCc3ccccc3F)cc2)c2ccccc2S1 (stereo unspecified),.,-9.4%,.,-5.2%,-26.4%[59 µM],28.4%
N/C(=N\OC(=O)c1ccc([N+](=O)[O-])cc1Cl)c1ccccn1,-4.7%,?,3.3%,56.2µM*,20µM*,-22.4%
COC(=O)C[C@H]1c2cc(C(F)(F)F)ccc2S(=O)(=O)N1Cc1ccc(OC)cc1,.,0.0%,.,.,.,15.8%
O=C1C2CC=C(Cl)CC2C(=O)N1CCCCCCN1C(=O)C2CC=C(Cl)CC2C1=O (stereo unspecified),.,44.7µM*,0.5%,44.7µM*,11.2µM*,?
O=C(Cn1nnc(-c2ccccc2)n1)NNC(=O)c1ccccc1,-11.4%,-11.0%,-27.4%,-17.7%,39.8µM*,?

# Compound activity deposited in PubChem BioAssay by National Center for Advancing Translational Sciences (NCATS).
